# IMPase inh = membrane-permeable compound that blocks inositol monophosphatase; P97697; CHO-M1 cells, IP1 accumulation, HTRF TR-FRET ratio; inhibition (IP1 accumulation), % at 46.1 µM; 120,000 tested, under 10 active; AID 901; active = well fitted curve in the direction sought with a large enough effect in the signal ratio, not every such curve was filed as active; inconclusive = small, poorly fitted or top-dose-only effect, or a change in a side signal; inactive = no such curve, though single readings can be large or run the other way; the % refers to the signal ratio;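 note: cells stimulated with carbachol in lithium chloride buffer; plate controls were DMSO basal wells for no effect and reference inhibitor wells for full effect; higher means more IMPase inhibition seen as more IP1 and lower FRET ratio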
# Target sequence (P97697 whole entry, looked up): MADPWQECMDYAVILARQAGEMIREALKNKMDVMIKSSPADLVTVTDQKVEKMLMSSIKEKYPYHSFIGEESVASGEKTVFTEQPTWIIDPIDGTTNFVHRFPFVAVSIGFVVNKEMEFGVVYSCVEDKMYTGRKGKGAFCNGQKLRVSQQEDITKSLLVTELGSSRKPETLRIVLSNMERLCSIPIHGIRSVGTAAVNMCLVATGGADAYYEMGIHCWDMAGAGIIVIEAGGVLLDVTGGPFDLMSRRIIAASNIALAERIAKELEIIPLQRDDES
#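 Cellular IMPase inhibition is scored as a rise in cytosolic IP1, detected by competitive TR-FRET between d2-labelled IP1 and a europium anti-IP1 antibody. M1-expressing CHO cells were stimulated with carbachol for 30 min at 37C, with lithium (50 mM LiCl) present in the buffer.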
# IMPase Li cell = IMPase inhibition in cells with lithium potentiation; 210,000 tested, 0.35% active; CHO-M1 cells, IP1 TR-FRET (IP-One), carbachol + lithium; Potency, µM (top dose mostly 59.4 µM), without a hit: at the top dose activity, negative = IMPase inhibition, most hits filed as inhibitors; active = well fitted inhibition curve with a large enough effect; inconclusive = small, poorly fitted or top-dose-only effect; inactive = no such curve, though single readings can be large or run the other way;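 note: IP1 builds up when IMPase is blocked and the TR-FRET signal falls; potency is the fitted concentration of half-maximal effect; plate controls were basal vehicle for no effect and high inhibitor control for full effect; nearly all actives have a fitted effect of over 50% in size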
#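 CHO cells stably expressing M1 receptor (2000/well) were cultured 16–30 h, then exposed to compounds with a small lithium addition for 30 min at 37C. IP1 was measured by TR-FRET competition; AC50 from Hill fits.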
# PNC inhibitor = inhibitors of perinucleolar compartment assembly; PC3M PTB-GFP, PNC prevalence imaging, 16 h; stronger effect = lower value; activity change (PNC), negative = inhibition, % at 10 µM; 140,000 tested, 3.1% active; AID 2417;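 active = readout at or below -70, meaning at least 70% loss of cells showing the perinucleolar compartment, a nuclear body marking cancer cells; inconclusive = readout between -30 and a set limit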;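 note: plate controls were DMSO wells for no effect and camptothecin positive control wells for full effect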
#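 Compounds are pinned in duplicate onto adhered PC3M cells stably expressing GFP-tagged PTB and incubated 16 h at 37 C. Cells are then fixed, nuclei stained with Hoechst, and PNC-positive cells counted.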
# HPGD inh = blocks human HPGD enzyme activity; P15428; purified HPGD, NADH fluorescence kinetic, PGE2 substrate; Potency, µM, without a hit: at the top dose activity change, negative = inhibition, most hits filed as inhibitors; 150,000 tested, 4.3% active; note: potency is the fitted concentration of half-maximal effect
# Target sequence (P15428 whole entry, looked up): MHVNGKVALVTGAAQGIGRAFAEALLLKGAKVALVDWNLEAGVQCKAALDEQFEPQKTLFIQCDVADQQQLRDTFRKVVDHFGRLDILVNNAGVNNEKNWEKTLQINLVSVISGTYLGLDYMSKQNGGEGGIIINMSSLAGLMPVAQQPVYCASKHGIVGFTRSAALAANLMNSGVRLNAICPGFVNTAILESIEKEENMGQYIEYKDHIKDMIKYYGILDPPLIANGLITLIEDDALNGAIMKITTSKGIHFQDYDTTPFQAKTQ
#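 NADH formation kinetics: reaction with 30 uM PGE2 and 1 mM NAD+ (final), 20 nM enzyme, Tris-HCl pH 8 with Tween 20, after 15 min compound preincubation at room temperature. Fluorescence change, last versus first of five reads.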
# ALDH1A1 block = blocks purified human ALDH1A1 activity; P00352; Purified ALDH1A1, NADH fluorescence, propionaldehyde substrate; Potency, µM (top dose mostly 75.3 µM), without a hit: at the highest dose activity, negative = inhibition, most hits filed as inhibitors; 220,000 tested, 7.3% active; AID 1030;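 note: potency is the fitted concentration of half-maximal effect; plate controls were no enzyme wells and a reference inhibitor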
# The depositor's hits bear a star; ? = inconclusive; . = no result shown; [ ] = remark or other dose. Compounds with a hit are over-represented: about 11% of the library has one in this group of screens. Unless noted, calls come from the whole dose curve; as a rule, active = well fitted inhibition curve with a large enough effect (not every such curve was filed as active); inconclusive = small, poorly fitted or top-dose-only effect, or another doubt; inactive = no such curve, though single readings can be large or run the other way. Unless noted, % is set by controls: 0 for no effect and ±100 for the full control effect.
SMILES,IMPase inh,IMPase Li cell,PNC inhibitor,HPGD inh,ALDH1A1 block
O=C(Nc1ccc2oc(-c3ccc(F)cc3)nc2c1)c1ccccc1F,-14,-21%[38.3 µM],-15,?,?
COC(=O)c1c(NC(C)=O)sc(Cc2ccccc2)c1C,8,1%[38.3 µM],52,-9%,-4%
CCC(=O)Nc1sc(Cc2ccccc2)c(C)c1C(N)=O,.,11%,.,.,22µM*
Cc1ccc(S(=O)(=O)N[C@H]2COC(=O)C/C=C\[C@@H](C)COC(=O)C/C=C\[C@@H]2C)cc1,.,.,.,.,-15%[13.5 µM]
Cc1o[nH]c(=O)c1CCC(N)C(=O)O (stereo not given),.,-8%,.,.,9%
NC(N)=NCCCC(=O)O,.,-1%,.,-2%,0%[13.5 µM]
CO[C@]1(NC(=O)Cc2cccs2)C(=O)N2C(C(=O)O)=C(COC(N)=O)CS[C@H]21,-2[20.6 µM],-2%,.,-3%,-8%[20.9 µM]
Cc1cc(C=O)c(C)n1-c1ccc(Cl)c(C(=O)O)c1,.,-1%,.,.,?
O=c1ccsn1Cc1ccccc1,11,26%[38.3 µM],-8,20µM*,?
COc1ccccc1N1CCN(CC(=O)Nc2ccc(C)c(F)c2)CC1,3,7%[38.3 µM],32,-15%,14µM*
CN(c1ccccc1)S(=O)(=O)c1ccc(NC(=S)NC(=O)c2ccccc2)cc1,2,17%[38.3 µM],45,-20%,10µM*
CC(C)CC1(C(=O)NCCc2c[nH]c3ccccc23)C=CCN1C(=O)c1ccccc1 (stereo not given),.,11%,39,-11%,-3%
CCOC(=O)C1=C(C)C(c2ccccc2)NC(=S)N1 (stereo not given),-5,6%[38.3 µM],29,2%,2.5µM*
Cc1noc(C)c1-c1ccc2ncnc(N3CCOCC3)c2c1,.,9%,.,.,-13%
COc1ccc(-c2nc(S(=O)(=O)c3ccc(Cl)cc3)c(N3CCCCCC3)o2)cc1,8,.,.,.,.
COc1ccc(OC)c2[nH]c(=O)c(CCNS(=O)(=O)c3ccccc3)cc12,0,-1%[38.3 µM],?,-26%,7.1µM*
Oc1cccc(O)c1O,.,20%,.,10µM*,1.5µM*
Cc1ccccc1NC(=O)CSc1ccc(-c2ccco2)nn1,-4,0%,15,-12%,?
CCCC(=O)Nc1cc(-c2nnc3c4ccccc4c(C)nn23)ccc1C,-1,.,.,.,.
CN1CCN(c2ncnc3ccc(-c4cccc(NS(C)(=O)=O)c4)cc23)CC1,.,23%,.,.,?
Fc1ccc(COc2ccccc2C(=S)N2CCCC2)cc1,.,18%,-11,8.9µM*,7.9µM*
Cc1cccc(-c2nsc(SCC(=O)NCc3ccco3)n2)c1,-6,-19%[38.3 µM],0,?,?
Nn1c(Cc2cccc3ccccc23)nnc1SCCOc1ccc(Br)cc1,.,4%,8,14µM*,?
CNC(=O)C1CC(=O)N(CCc2ccc(OC)c(OC)c2)C(=Nc2ccc(F)cc2)S1 (stereo not given),.,-3%,.,.,10%
CCOC(=O)c1c(NC(=O)C(C)Sc2cn(C)c3ccccc23)sc2c1CCC2 (stereo not given),.,11%,6,-12%,25µM*
SMILES,IMPase inh,IMPase Li cell,PNC inhibitor,HPGD inh,ALDH1A1 block
COc1ccc(Oc2ncc3nc(C)c(=O)n(C[C@H]4CCCO4)c3n2)cc1,.,1%,.,.,?
Cc1cc(NS(=O)(=O)c2ccc(NC(=O)C(C(C)C)N3C(=O)c4ccccc4C3=O)cc2)nc(C)n1 (stereo not given),2,1%[38.3 µM],-88*,-11%,-16%
CCOc1ccc(C2=NNC(c3cccs3)=Nc3ccc(OC)cc32)cc1OCC,-5,13%,-100*,-13%,3%
C=CCSc1nc(NC)c2sccc2n1,0,-6%[38.3 µM],9,-12%,-4%
COC(=O)[C@H](CCSC)NC(=O)C/C=C\[C@@H](C)[C@@H](CO)OC,.,.,.,.,7%[13.5 µM]
COC(=O)c1cc(OC)c(OC)cc1NC(=O)Cc1cccs1,.,31%,.,.,3.2µM*
CN(CC1COc2ccccc2O1)C(=O)c1ccc(N(C)C)cc1 (stereo not given),.,11%,.,.,5.6µM*
O=C(NCC1CCCO1)c1ccc(/C=N/O)nc1 (stereo not given),-2,-15%[38.3 µM],-7,-9%,0%
Cc1c(N=NC2=C(O)CCCC2=O)c(=O)n(-c2ccccc2)n1C,.,12%,.,.,13µM*
N[C@H](C(=O)O)[C@@H]1[C@@H](C(=O)O)C1(F)F,-4,5%,.,-5%,8%
Nc1nc(SCC(=O)c2ccc(F)cc2)n[nH]1,.,2%,.,.,-13%
COc1cccc2cc(C(=O)C3=C(O)C(=O)N(CCN(C)C)C3c3ccc(F)cc3)oc12 (stereo not given),?,?,8,-9%,-13%
C/C(CC1(O)C(=O)N(C)c2ccccc21)=N\O (stereo not given),10,10%[38.3 µM],7,-13%,5%
Cc1csc(SCC(=O)c2ccc(S(=O)(=O)N3CCOCC3)cc2)n1,-1,2%[38.3 µM],8,-11%,?
CCOC(=O)C1=C(c2ccccc2)NC(=S)NC1c1ccc(C)c([N+](=O)[O-])c1 (stereo not given),.,13%,3,-18%,0.25µM*
O=C1/C(=N/n2cnnc2)c2ccccc2N1Cc1ccccc1,4,24%[38.3 µM],-13,-19%,0.089µM*
CCc1ccc(Nc2nnc(SCc3cc(=O)n4ccsc4n3)s2)cc1,5,18%[38.3 µM],-25,20µM*,?
CCCC(CCC)C(=O)Nc1ccncc1,-8,10%[38.3 µM],-6,5%,5%
CCNC(=O)c1c(N)sc2c1CCCCC2,-2,-7%[38.3 µM],-6,28µM*,28µM*
O=S(=O)(Nc1ccc(Cc2ccncc2)cc1)N1CCCC1,9,9%,?,25µM*,3%
Cc1ccc2cc(C#N)c(SCC(=O)NNC(=O)Cc3ccccc3)nc2c1,.,13µM*,-5,-5%,4%
CCOc1ccc(C(=O)NCC(=O)OCC(=O)N2CCCCC2)cc1,-3,17%[38.3 µM],32,-3%,6%
O=S(=O)(CCn1cccc1)CCn1cccc1,-1,0%,-100*,-9%,5%
O=C(Nc1nnc(C2CCCC2)s1)C1CCC1,0,-1%[38.3 µM],-127*,-2%,?
O=C1c2ccccc2C(=O)N1CCCC(=O)N1CCCc2ccccc21,0,-3%,?,-7%,14µM*
COc1ccc(NC(=O)CSc2nc(-c3cc(OC)c(OC)c(OC)c3)[nH]c2-c2ccc(F)cc2)cc1,28,.,.,.,.
CCCCn1c(SCC(=O)N2CCOCC2)nnc1-c1cccs1,1,-7%[38.3 µM],101,-15%,4%
N#Cc1c(-c2cccs2)nc(SCc2ccc(Cl)cc2)[nH]c1=O,.,?,.,.,6%
CC(=O)N1CCc2ccc(S(=O)(=O)N3CCN(C)CC3)cc21,.,-2%,28,-1%,8%

# Source: PubChem (National Center for Advancing Translational Sciences (NCATS))
